For 20 molecules, growth inhibition results are on record in PubChem BioAssay (NCI).

Structures are written as SMILES. The panel holds about 79,000 compounds, 15% with a hit somewhere; the sample as a whole holds those more often. Unmarked numbers belong to inactive results. The source made the active and inactive calls. Rule as the data show it: active = growth inhibition above about 70%; inactive = the rest.

The nature of test [1]: NCI Yeast Anticancer Drug Screen. Data for the rad50 strain (AID 155).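 Also: 0% = growth of vehicle-only cultures of the same strain.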 The following applies: S. cerevisiae rad50 strain growth inhibition; at 50.0 µM; active compounds read high. The procedure, abridged:
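Readout: growth inhibition relative to vehicle-treated cultures. Compound exposure was carried out in a genetically defined yeast strain deficient in DNA damage repair.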

Test [2] in a line: NCI Yeast Anticancer Drug Screen. Data for the mec2-1 strain (AID 157). The settings on record: S. cerevisiae mec2-1 strain, at 50.0 µM, active compounds read high. The method in brief: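 Each compound was tested on mec2-1 yeast, a strain altered in DNA damage repair or cell cycle control. Growth inhibition is reported relative to vehicle.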
Test [3] can be described thus: NCI Yeast Anticancer Drug Screen. Data for the sgs1 mgt1 strain (AID 161).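 Also: 0% = growth of cultures given vehicle only.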 The settings on record: S. cerevisiae sgs1 mgt1 strain, at 50.0 µM, active compounds read high. The procedure, abridged:
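Genetically altered yeast, compound exposure, growth inhibition relative to vehicle.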

A short description of test [4]: NCI Yeast Anticancer Drug Screen. Data for the cln2 rad14 strain (AID 165).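 Also: 0% = growth equal to vehicle treated cultures.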 The settings on record: S. cerevisiae cln2 rad14 strain, at 50.0 µM, active compounds read high. The procedure, abridged: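 Test compounds were added to cln2 rad14 yeast cultures; inhibition of growth was then determined by comparison with vehicle treatment.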
The nature of test [5]: NCI Yeast Anticancer Drug Screen. Data for the bub3 strain (AID 167). The settings on record: S. cerevisiae bub3 mutant strain, at 50.0 µM, active compounds read high. The procedure, abridged:
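Readout: yeast growth inhibition, expressed relative to vehicle-only wells. The test organism is a mutant strain from a panel with lesions in DNA repair or checkpoint genes.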

Test [6] is described as follows: NCI Yeast Anticancer Drug Screen. Data for the mlh1 rad18 strain (AID 175). The following applies: S. cerevisiae mlh1 rad18 strain growth inhibition; at 50.0 µM; active compounds read high. The procedure, abridged:
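Inhibition values reflect reduced growth of mutant yeast versus vehicle-treated controls following compound exposure; the mutations affect DNA damage repair.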

Regarding `CCOCC(Cl)C(OCC)OCC` (stereo not given), the growth inhibition in test [1] was 0.45%; in test [2] it was 6.5%; in test [3] it was -5.4%; in test [4] it was -20.1%; in test [5] it was 2.85%; in test [6], -1.1%.
For the molecule `O=C(Nc1cc(Cl)ccc1Cl)Oc1ccc(Cl)cc1C(=O)c1ccccc1`, the growth inhibition in test [1] was -45%; in test [2], -10.4%; in test [3] it was -37.8%; in test [4], -16.8%; in test [5], -35.4%; in test [6] it was -56.9%.
`CCCCCCCCCCCCCCCCSc1ccncc1NN=O`: the growth inhibition in test [1] was 36.2%; in test [2], -2%; in test [3], 17.1%; in test [4], -10.5%; in test [5], -3.8%; in test [6] it was 2.3%.
For the molecule `O=c1c2c(c(=O)c(=O)c1=O)Nc1ccccc1N2`, the growth inhibition in test [1] is 22.2%; in test [2], -6.15%; in test [3], 11.6%; in test [4] it was 34.7%; in test [5], 10.2%; in test [6] it was 15.7%.
In the case of `Cc1ccc(S(=O)(=O)/N=C/C=P(c2ccccc2)(c2ccccc2)c2ccccc2)cc1`, the growth inhibition in test [1] is 11.4%; in test [2] it was 7.45%; in test [3], -22.1%; in test [4] it was -19%; in test [5], -2.1%; in test [6], -3.65%.
Regarding `CC(C(=O)O)C1(O)CCCCC1` (stereo not given), the growth inhibition in test [1] is 0.6%; in test [2], -13.9%; in test [3], -8.4%; in test [4], -25.4%; in test [5] it was 13.7%; in test [6], -8.4%.
As for `CCCCCCCCCCCCCCCCCCNC(=O)N1CCC(C)CC1`, the growth inhibition in test [1] is -7.9%; in test [2], -4.8%; in test [3], 21.2%; in test [4], -13.7%; in test [5] it was 4.95%; in test [6], -24.6%.
Regarding `CC(=O)OCC1OC(Nc2[nH]c(=O)n(C)c(=O)c2-c2csc(N)n2)C(OC(C)=O)C(OC(C)=O)C1OC(C)=O` (stereo not given), the growth inhibition in test [1] is -12.8%; in test [2], -25.6%; in test [3], -32.9%; in test [4], 27.4%; in test [5] it was -8.9%; in test [6], -8.6%.
Regarding `Cc1ccc(NC(=O)C2C3CC4OC(=O)C2C4C3)cc1` (stereo not given), the growth inhibition in test [1] is -10.6%; in test [2], -4.45%; in test [3], 11.5%; in test [4], 0.55%; in test [5] it was 18.6%; in test [6], -16.6%.
Regarding `O=[N+]([O-])c1ccc(CCCCCc2ccccc2)cc1`, the growth inhibition in test [1] is -6.15%; in test [2], -17.6%; in test [3] it was 0.6%; in test [4], -75.2%; in test [5], 4.5%; in test [6], -21.4%.
Turning to `Clc1ccccc1C=NCCN=Cc1ccccc1Cl`, the growth inhibition in test [1] is -1.75%; in test [2], -14.8%; in test [3], -3.5%; in test [4], 0.5%; in test [5] it was 3.4%; in test [6] it was 1.15%.
Consider `CC(=O)NC(c1ccc(F)cc1)(c1ccc(F)cc1)C(F)(F)F`, for which the growth inhibition was 40.4% in test [1]; 11.1% in test [2]; 42.2% in test [3]; 35.6% in test [4]; 43% in test [5]; 40.9% in test [6].
Turning to `CC1(C2(C)CC2(Br)Br)CC1(Br)Br` (stereo not given), the growth inhibition in test [1] was 11.4%; in test [2] it was -0.65%; in test [3] it was 11.3%; in test [4] it was 15.8%; in test [5] it was -2.5%; in test [6] it was -0.65%.
Consider `Cc1cccc(C)c1N=O`, for which the growth inhibition in test [1] is -6.25%; in test [2], -15.2%; in test [3] it was -7.45%; in test [4], 22.8%; in test [5], 1.15%; in test [6] it was -16.1%.
Regarding `CC(C)N(CC(=O)NC(=O)c1ccccc1)C(C)C`, the growth inhibition in test [1] was -2.85%; in test [2] it was -6.45%; in test [3], -3.55%; in test [4], -32.9%; in test [5] it was 0.05%; in test [6], -2.6%.
In the case of `Cc1cc(Cl)ccc1NC(=O)C(=O)Cc1nc2ccc(C(=O)c3ccccc3)cc2[nH]c1=O`, the growth inhibition is 5.15% in test [1]; -4.75% in test [2]; -4.85% in test [3]; 22.9% in test [4]; 26.4% in test [5]; 7.15% in test [6].
On to `SC1(S)CCCN(Cc2ccccc2)C1`, for which the growth inhibition is 8.55% in test [1]; 19.2% in test [2]; 42.8% in test [3]; 35.6% in test [4]; 44% in test [5]; 37.8% in test [6].
In the case of `Cc1ccc(S(=O)(=O)c2ccccc2C)s1`, the growth inhibition is -9% in test [1]; -32.5% in test [2]; -16.4% in test [3]; 11.5% in test [4]; -14.6% in test [5]; -12.1% in test [6].
Turning to `CCCCN(c1ccccn1)S(=O)(=O)c1ccccc1`, the growth inhibition in test [1] is -2.3%; in test [2], 19.8%; in test [3], 19.3%; in test [4], 7.6%; in test [5], -3.55%; in test [6] it was 5.75%.
`C/C(=N/NS(=O)(=O)c1ccc(C)cc1)C(=NO)/C(C)=N\NS(=O)(=O)c1ccc(C)cc1`: the growth inhibition is 55.6% in test [1]; 70.2% (active) in test [2]; 45.4% in test [3]; 86.2% (active) in test [4]; 49.9% in test [5]; 60.5% in test [6].
